# From the supplement of paper PMC6555819
# What was measured:
# Assay in all cases: PBM binding z-score (relative to random genomic background probes); higher = stronger binding; sequences stand for … in GC…GCGATTGACAGCGTAGAATGAAGG
# [1] = system: FXR:RXRa (NR concentration 270 nM, RXRa partner concentration 90 nM)
# In short: (§1)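 Random background probes are the reference for binding z-scores. These scores derive from regression-normalized fluorescence on custom Agilent 4×180K protein-binding microarrays incubated 1 h with ligand-free nuclear receptor dimers. Binding was detected with antibodies against each partner (one per run).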
# [2] = system: LXRa:RXRa (NR concentration 270 nM, RXRa partner concentration 90 nM)
# In short: as §1
# [3] = system: LXRa homodimer (NR concentration 270 nM)
# In short: as §1
# [4] = system: LXRb:RXRa (NR concentration 270 nM, RXRa partner concentration 90 nM)
# In short: as §1
# [5] = system: LXRb homodimer (NR concentration 270 nM)
# In short: as §1
# [6] = system: PPARa:RXRa (NR concentration 270 nM, RXRa partner concentration 90 nM)
# In short: as §1
# [7] = system: PPARg:RXRa (NR concentration 180 nM, RXRa partner concentration 90 nM)
# In short: as §1
# [8] = system: PPARg:RXRa 270nM:90nM, anti-RXR (NR concentration 270 nM, RXRa partner concentration 90 nM)
# In short: as §1
# [9] = system: PPARg:RXRa 30nM:10nM, anti-RXR (NR concentration 30 nM, RXRa partner concentration 10 nM)
# In short: as §1
# [10] = system: PPARg:RXRa 90nM:30nM, anti-RXR (NR concentration 90 nM, RXRa partner concentration 30 nM)
# In short: as §1
Sequence,PBM binding z-score [1],PBM binding z-score [2],PBM binding z-score [3],PBM binding z-score [4],PBM binding z-score [5],PBM binding z-score [6],PBM binding z-score [7],PBM binding z-score [8],PBM binding z-score [9],PBM binding z-score [10]
TCTTTTAGATCAATAGAGGTTAAGAAAGTGCGCT,1.13,4.04,0.769,2.06,0.963,2.16,0.209,2.08,3.57,2.92
GCTATTAATTGAAAGGGCAACCGAATGATTCTCG,0.000102,0.439,1.02,0.408,-0.192,1.08,0.608,0.921,-0.0129,0.592
TCAGACAGGTGAAGGTGACTCAGGTACGCAGTCG,0.795,0.409,-0.133,0.864,0.128,1.58,0.781,2.13,3.51,2.83
CGAGCTAGGTCATTGACAGGACAGTGAATAGTAA,5.01,3.11,0.348,2,-0.314,3.33,2.12,2.15,0.406,1.34
TCTGCTAGGACAACGATGGTCAGCTAATCTGCTA,-0.541,-0.708,-0.957,-0.773,-0.823,-0.569,-0.0545,0.0795,0.983,0.581
TCTAGGAGGCCAGAGGGTCACTCAAGAGGTACGG,1.5,0.891,-0.426,0.559,-1.15,2.65,1.87,3.02,2.76,2.99
CATACTGGGTCAGCTAGGCCAGAGTAGGGACGGC,0.696,0.526,-0.513,0.249,-0.198,2.16,3.45,2.95,0.499,2.06
CGAACTAGGACAAGGACAGTGAATCTCCGCACGC,0.182,-0.241,-0.152,-0.655,-0.538,0.455,1.22,0.612,-0.234,0.216
TCTAGTTGGTAACGGAGGTCACACACGACGGGTA,2.77,3.39,3.31,3.27,0.826,3.7,2.37,3.33,3.38,3.55
ACAGACAGGTAAGTGAAGGTAACTCAGCTGGACG,0.106,0.0707,-0.103,-0.313,-0.579,-0.355,0.687,-0.165,-0.141,-0.389
GATACAGGGTCACGGCCAGAGTACGCGTATTGAT,7.54,5.1,-0.0336,4.33,-0.171,6.26,8.33,7.43,3.93,6.41
CCTGCTAGGTCAATGGACAGCTAAAGCAGCTCGC,2.71,2.11,-0.488,1.29,-0.325,2.73,1.63,2.17,0.0027,1.05
GCTGCTAGGTCAGGTTGGTCCGCTAACGGGTACG,1.45,0.788,-0.309,0.439,0.221,1.46,0.195,0.764,-0.421,0.25
CACACAGGGTCAGCTAGGCCAGAGTAGGGACGGC,4.77,2.64,-0.0558,2.18,0.152,4.32,3.21,2.62,0.502,1.62
ATCTCTAGGTAAGACTCAGTTCAGTCAAGAACGC,0.474,0.647,0.721,0.685,0.923,0.293,0.116,0.136,0.155,0.184
TCATATAGGTAAAGCTGAAAGTCGAACGATATGA,0.358,0.331,-0.286,0.366,-0.268,0.995,0.806,1.97,3.45,2.72
CCTGCCAGGTCATGGTCAGCTAATCTACAGTATG,3.97,3.04,-0.0461,2.28,-0.151,3.94,2.04,2.5,0.448,1.27
GCTAGTTGGTCAGAAAAAGGTCACACACCGGTCG,2.95,3.7,3.13,3.75,0.434,4.21,1.74,3.02,0.669,2.14
CAAACTAGGTCACTGGAAGGTCAAAGTCCGCATG,5.47,5.41,4.68,4.88,1.36,5.88,9.17,7.25,5.53,7.22
